About 8,800 targets were measured; listed, in parts, are those with a hit and a random draw of the rest. About 0.5% of all pairs of compound and target were hits.

Chain of UniProt P29350 (P29350 whole entry, looked up): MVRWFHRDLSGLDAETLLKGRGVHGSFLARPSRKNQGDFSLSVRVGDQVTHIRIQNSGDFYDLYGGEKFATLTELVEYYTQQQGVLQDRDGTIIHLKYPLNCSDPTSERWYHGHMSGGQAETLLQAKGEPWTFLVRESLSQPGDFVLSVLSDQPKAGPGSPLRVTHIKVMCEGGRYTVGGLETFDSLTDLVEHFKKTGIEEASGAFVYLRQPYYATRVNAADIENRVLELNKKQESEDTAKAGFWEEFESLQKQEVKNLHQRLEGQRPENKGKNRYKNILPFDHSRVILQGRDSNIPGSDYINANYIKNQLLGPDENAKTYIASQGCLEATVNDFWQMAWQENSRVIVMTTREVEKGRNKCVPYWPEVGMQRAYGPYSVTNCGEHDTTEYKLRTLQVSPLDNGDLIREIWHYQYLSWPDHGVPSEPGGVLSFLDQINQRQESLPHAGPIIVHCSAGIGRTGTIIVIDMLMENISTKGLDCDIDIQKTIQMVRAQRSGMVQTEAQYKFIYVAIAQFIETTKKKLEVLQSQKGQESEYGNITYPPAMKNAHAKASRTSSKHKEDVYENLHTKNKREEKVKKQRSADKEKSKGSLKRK
Chain of UniProt Q9H0N5 (Q9H0N5 whole entry, looked up): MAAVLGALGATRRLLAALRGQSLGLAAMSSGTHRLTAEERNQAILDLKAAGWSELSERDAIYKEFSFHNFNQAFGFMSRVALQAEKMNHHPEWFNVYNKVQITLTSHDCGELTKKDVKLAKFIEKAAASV
Chain of UniProt Q8NEB9 (Q8NEB9 whole entry, looked up): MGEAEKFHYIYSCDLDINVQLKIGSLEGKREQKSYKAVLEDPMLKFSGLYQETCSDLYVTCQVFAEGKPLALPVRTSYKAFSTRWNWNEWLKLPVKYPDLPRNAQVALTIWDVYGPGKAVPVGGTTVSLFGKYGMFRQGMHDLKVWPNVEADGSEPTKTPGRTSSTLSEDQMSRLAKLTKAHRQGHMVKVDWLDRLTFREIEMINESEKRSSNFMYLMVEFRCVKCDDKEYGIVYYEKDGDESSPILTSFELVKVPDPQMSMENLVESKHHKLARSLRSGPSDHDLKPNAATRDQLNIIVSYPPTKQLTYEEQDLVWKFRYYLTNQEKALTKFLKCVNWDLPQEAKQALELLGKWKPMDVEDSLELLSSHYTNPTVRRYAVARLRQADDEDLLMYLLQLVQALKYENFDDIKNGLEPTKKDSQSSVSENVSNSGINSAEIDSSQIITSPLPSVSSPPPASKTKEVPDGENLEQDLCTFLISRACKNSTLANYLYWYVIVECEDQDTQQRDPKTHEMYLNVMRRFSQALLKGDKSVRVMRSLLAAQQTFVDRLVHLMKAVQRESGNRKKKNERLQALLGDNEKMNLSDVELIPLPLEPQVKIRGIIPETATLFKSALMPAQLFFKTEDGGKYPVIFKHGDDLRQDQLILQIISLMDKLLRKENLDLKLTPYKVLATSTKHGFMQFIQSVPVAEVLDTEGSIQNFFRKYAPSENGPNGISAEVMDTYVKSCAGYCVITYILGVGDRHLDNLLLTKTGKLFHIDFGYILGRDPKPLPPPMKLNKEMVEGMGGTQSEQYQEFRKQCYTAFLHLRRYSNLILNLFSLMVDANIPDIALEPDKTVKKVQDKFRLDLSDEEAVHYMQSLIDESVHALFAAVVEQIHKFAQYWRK
Chain of UniProt Q9Y244 (Q9Y244 whole entry, looked up): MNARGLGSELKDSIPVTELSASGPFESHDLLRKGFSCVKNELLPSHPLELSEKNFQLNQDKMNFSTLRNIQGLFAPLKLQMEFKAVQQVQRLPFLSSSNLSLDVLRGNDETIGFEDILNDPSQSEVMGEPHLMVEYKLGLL
Chain of UniProt Q53EL6 (Q53EL6 whole entry, looked up): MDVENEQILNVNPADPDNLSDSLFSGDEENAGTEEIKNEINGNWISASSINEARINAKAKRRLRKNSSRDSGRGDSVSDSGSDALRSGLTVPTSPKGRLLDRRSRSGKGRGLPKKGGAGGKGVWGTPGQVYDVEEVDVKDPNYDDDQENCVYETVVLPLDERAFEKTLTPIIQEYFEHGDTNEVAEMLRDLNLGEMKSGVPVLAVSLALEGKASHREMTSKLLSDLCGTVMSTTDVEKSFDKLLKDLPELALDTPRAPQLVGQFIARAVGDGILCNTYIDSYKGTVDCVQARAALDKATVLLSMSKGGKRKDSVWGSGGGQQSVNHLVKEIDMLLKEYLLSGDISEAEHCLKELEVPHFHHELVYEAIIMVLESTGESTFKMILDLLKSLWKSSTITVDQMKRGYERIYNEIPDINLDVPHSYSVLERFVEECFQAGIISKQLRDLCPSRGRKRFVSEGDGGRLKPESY
Chain of UniProt Q8TEQ8 (Q8TEQ8 whole entry, looked up): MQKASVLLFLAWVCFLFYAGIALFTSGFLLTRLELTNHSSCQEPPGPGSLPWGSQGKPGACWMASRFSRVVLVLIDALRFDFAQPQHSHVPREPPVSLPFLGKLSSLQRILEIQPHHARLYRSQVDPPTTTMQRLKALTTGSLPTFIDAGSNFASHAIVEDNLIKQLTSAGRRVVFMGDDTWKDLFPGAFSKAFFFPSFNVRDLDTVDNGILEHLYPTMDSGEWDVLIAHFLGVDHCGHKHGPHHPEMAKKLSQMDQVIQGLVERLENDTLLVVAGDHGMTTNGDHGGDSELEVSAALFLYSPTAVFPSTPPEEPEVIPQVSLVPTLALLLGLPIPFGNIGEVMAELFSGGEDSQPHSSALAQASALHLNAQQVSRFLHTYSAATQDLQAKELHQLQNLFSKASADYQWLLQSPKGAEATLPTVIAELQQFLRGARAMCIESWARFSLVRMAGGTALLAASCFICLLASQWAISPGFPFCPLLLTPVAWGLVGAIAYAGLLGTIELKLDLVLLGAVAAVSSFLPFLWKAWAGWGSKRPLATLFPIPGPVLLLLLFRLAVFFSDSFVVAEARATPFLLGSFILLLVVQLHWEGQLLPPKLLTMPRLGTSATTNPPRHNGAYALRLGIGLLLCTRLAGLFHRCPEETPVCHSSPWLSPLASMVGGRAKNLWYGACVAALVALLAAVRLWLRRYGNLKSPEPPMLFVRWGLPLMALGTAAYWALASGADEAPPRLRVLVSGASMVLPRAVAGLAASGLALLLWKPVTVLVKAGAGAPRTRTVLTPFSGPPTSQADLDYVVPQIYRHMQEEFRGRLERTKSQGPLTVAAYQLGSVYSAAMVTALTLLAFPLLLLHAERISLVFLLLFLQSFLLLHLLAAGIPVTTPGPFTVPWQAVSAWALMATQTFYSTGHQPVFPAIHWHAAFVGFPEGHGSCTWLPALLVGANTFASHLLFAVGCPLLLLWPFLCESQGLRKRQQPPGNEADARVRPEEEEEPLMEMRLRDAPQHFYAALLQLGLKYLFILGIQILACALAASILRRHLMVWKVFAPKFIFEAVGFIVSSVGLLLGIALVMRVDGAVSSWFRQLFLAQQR
Chain of UniProt Q969Q6 (Q969Q6 whole entry, looked up): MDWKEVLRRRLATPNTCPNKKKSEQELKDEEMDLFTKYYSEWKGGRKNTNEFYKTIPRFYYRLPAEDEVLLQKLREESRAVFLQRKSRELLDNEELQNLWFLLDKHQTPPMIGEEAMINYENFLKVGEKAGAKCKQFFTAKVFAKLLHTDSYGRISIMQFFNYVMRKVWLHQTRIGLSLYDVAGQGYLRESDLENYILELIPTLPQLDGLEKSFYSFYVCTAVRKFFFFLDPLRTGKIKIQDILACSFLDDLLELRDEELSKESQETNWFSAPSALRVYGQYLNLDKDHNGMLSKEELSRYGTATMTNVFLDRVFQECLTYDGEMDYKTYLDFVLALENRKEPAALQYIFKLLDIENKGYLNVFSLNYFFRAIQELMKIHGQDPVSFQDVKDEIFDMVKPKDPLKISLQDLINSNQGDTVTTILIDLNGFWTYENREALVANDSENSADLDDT
Chain of UniProt Q9Y446 (Q9Y446 whole entry, looked up): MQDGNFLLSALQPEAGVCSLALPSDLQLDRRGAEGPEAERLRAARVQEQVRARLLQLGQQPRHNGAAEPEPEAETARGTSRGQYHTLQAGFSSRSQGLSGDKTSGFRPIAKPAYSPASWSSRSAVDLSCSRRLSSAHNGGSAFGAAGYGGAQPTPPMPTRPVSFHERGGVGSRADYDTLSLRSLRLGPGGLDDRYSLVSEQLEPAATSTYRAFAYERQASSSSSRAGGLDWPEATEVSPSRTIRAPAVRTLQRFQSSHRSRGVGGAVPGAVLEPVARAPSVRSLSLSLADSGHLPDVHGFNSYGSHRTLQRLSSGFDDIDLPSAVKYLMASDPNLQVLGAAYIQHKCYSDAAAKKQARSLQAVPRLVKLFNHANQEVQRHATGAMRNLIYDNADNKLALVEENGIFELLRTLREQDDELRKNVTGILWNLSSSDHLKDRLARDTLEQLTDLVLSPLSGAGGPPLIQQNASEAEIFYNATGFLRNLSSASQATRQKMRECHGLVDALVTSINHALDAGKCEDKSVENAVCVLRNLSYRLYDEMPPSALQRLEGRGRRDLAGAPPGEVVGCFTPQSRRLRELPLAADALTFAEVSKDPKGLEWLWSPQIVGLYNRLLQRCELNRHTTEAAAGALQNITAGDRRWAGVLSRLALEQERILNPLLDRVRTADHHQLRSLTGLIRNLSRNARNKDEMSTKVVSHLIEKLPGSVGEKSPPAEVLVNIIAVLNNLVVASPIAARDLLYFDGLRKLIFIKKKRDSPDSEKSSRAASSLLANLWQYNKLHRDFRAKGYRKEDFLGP
Chain of UniProt Q9H939 (Q9H939 whole entry, looked up): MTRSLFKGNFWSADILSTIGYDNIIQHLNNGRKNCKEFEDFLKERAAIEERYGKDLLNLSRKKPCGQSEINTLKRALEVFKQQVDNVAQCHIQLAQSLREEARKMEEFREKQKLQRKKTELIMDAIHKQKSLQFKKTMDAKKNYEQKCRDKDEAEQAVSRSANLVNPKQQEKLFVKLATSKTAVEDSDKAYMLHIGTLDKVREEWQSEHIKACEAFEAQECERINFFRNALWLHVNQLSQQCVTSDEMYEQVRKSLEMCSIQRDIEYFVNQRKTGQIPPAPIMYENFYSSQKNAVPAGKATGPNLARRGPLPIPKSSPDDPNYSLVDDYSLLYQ

Compound in the first assay: C=CC(=O)N1CCC[C@@H](n2nc(-c3ccc(Oc4ccccc4)cc3)c3c(N)ncnc32)C1 [ibrutinib]
Description: log2 fold change, soluble protein after heating vs DMSO (PISA); higher = thermal stabilisation; K562 lysate, 10 uM; active = over 0.2 and 3.5 SD of the protein, either way, in both replicates (recomputed). Put shortly:
(§1)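 K562 pellets were dounce-homogenised in PBS pH 7.4 containing 1 mM MgCl2, and the crude extract, at 1 mg/mL protein, was exposed to 10 μM compound for 30 min. Aliquots were heated for 3 min across 48°C-58°C, pooled, brought to 0.5% NP-40 at 4°C and spun at 21,000xg for 90 min, with the supernatant taken as soluble protein. TMTpro 16plex LC-MS/MS with equalised channel sums quantified that protein. Values are log-two fold changes in thermal stability relative to solvent controls, taken from duplicates.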
As to PFDN2 (UniProt Q9UHV9), the log2 fold change is 0.103 (inactive).
On the same count and under the same terms, with PUM1 isoform 3 (UniProt Q14671) the figure was -0.034 (inactive); with POLR2G (UniProt P62487), -0.01 (inactive).
On the same count and under the same terms, the value for PRKCSH (UniProt K7ELL7) was -0.05 (inactive); that for PTK2 (UniProt Q05397) was 0.085 (inactive); that for PCIF1 (UniProt Q9H4Z3) was 0.019 (inactive).
In the case of PIK3C3 (UniProt Q8NEB9), the log2 fold change is -0.056 (inactive).
The same measure, in the same setting: the value for PDIA4 (UniProt P13667) was 0.006 (inactive); that for PDCD4 (UniProt Q53EL6) was -0.002 (inactive).
With QKI (UniProt Q96PU8), the log2 fold change was -0.022 (inactive).
Same read-out and setting: the value for PTS (UniProt Q03393) was 0.213 (inactive); that for POMP (UniProt Q9Y244) was -0.025 (inactive).
The same measure, in the same setting: with POLD3 (UniProt Q15054) the figure was 0.018 (inactive).
On the same count and under the same terms, the value for PI4KB (UniProt Q9UBF8) was -0.044 (inactive).
Regarding PDE4DIP isoform 4 (UniProt Q5VU43), the log2 fold change was 0.249 (inactive).
Same read-out and setting: with PTPN6 isoform 4 (UniProt P29350) the figure was 0.051 (inactive).
Same read-out and setting: with PGLS (UniProt O95336) the figure was 0.012 (inactive); with PFKFB2 (UniProt O60825), -0.007 (inactive).
Take PSTPIP2 (UniProt Q9H939): the log2 fold change was -0.019 (inactive).
The same measure, in the same setting: with PI4K2A (UniProt Q9BTU6) the figure was -0.017 (inactive); with PLEKHO2 (UniProt Q8TD55), 0.358 (inactive); with PLIN2 (UniProt Q99541), 0.015 (inactive).
Same read-out and setting: with PHLDB1 (UniProt Q86UU1) the figure was 0.05 (inactive).
Same read-out and setting: the value for PRKD3 (UniProt O94806) was -0.112 (inactive); that for PTPN23 (UniProt Q9H3S7) was 0.024 (inactive).
As to PI4KA (UniProt P42356), the log2 fold change was 0.012 (inactive).
Still for that read-out and setting: with PUF60 isoform 2 (UniProt Q9UHX1) the figure was 0.153 (inactive); with PKP3 isoform 2 (UniProt Q9Y446), 0.005 (inactive); with PCBP2 isoform 3 (UniProt Q15366), -0.007 (inactive).
The same measure, in the same setting: the value for PTPN1 (UniProt P18031) was -0.003 (inactive).
Same read-out and setting: the value for PPP2R3C (UniProt Q969Q6) was 0.108 (inactive); that for PPT2 isoform 3 (UniProt Q9UMR5) was 0.03 (inactive).
PDCD6IP (UniProt Q8WUM4): the log2 fold change was -0.056 (inactive).
For the target PCBD2 (UniProt Q9H0N5), the log2 fold change was 0.035 (inactive).
Still for that read-out and setting: the value for PHKB isoform 3 (UniProt Q93100) was -0.004 (inactive); that for PFN1 (UniProt P07737) was -0.018 (inactive).
Still for that read-out and setting: the value for PIGO (UniProt Q8TEQ8) was 0.093 (inactive); that for PYCR2 (UniProt Q96C36) was 0.012 (inactive); that for POGK (UniProt Q9P215) was 0.051 (inactive).

Compound in a further assay: CC(=O)c1cnc2ccc(-c3cc(Cl)c(O)c(Cl)c3)nc2c1N[C@H]1CC[C@H](CN(C)C)CC1
Described as above. Put shortly:
as §1
For PFDN2 (UniProt Q9UHV9), the log2 fold change was 0.006 (inactive).
Same read-out and setting: with PUM1 isoform 3 (UniProt Q14671) the figure was 0.009 (inactive); with POLR2G (UniProt P62487), -0.001 (inactive); with PRKCSH (UniProt K7ELL7), 0.018 (inactive).
Still for that read-out and setting: the value for PTK2 (UniProt Q05397) was 0.188 (inactive).
In the case of PCIF1 (UniProt Q9H4Z3), the log2 fold change was 0.019 (inactive).
Same read-out and setting: with PIK3C3 (UniProt Q8NEB9) the figure was -0.021 (inactive); with PDIA4 (UniProt P13667), -0.008 (inactive).
The same measure, in the same setting: the value for PDCD4 (UniProt Q53EL6) was -0.002 (inactive); that for QKI (UniProt Q96PU8) was -0.012 (inactive); that for PTS (UniProt Q03393) was 0.015 (inactive).
Still for that read-out and setting: with POMP (UniProt Q9Y244) the figure was -0.043 (inactive).
As for POLD3 (UniProt Q15054), the log2 fold change is 0.006 (inactive).
Still for that read-out and setting: with PI4KB (UniProt Q9UBF8) the figure was 0.208 (inactive); with PDE4DIP isoform 4 (UniProt Q5VU43), -0.021 (inactive); with PTPN6 isoform 4 (UniProt P29350), -0.077 (inactive).
PGLS (UniProt O95336): the log2 fold change is -0.08 (inactive).
Same read-out and setting: with PFKFB2 (UniProt O60825) the figure was -0.014 (inactive); with PSTPIP2 (UniProt Q9H939), -0.037 (inactive); with PI4K2A (UniProt Q9BTU6), 0.044 (inactive).
The same measure, in the same setting: with PLEKHO2 (UniProt Q8TD55) the figure was -0.102 (inactive); with PLIN2 (UniProt Q99541), 0.031 (inactive); with PHLDB1 (UniProt Q86UU1), 0.049 (inactive).
The same measure, in the same setting: with PRKD3 (UniProt O94806) the figure was 0.054 (inactive); with PTPN23 (UniProt Q9H3S7), 0.007 (inactive).
On to PI4KA (UniProt P42356), for which the log2 fold change was 0.119 (inactive).
As to PUF60 isoform 2 (UniProt Q9UHX1), the log2 fold change was -0.049 (inactive).
On the same count and under the same terms, with PKP3 isoform 2 (UniProt Q9Y446) the figure was -0.022 (inactive); with PCBP2 isoform 3 (UniProt Q15366), 0.025 (inactive); with PTPN1 (UniProt P18031), -0.024 (inactive).
Still for that read-out and setting: the value for PPP2R3C (UniProt Q969Q6) was 0.089 (inactive); that for PPT2 isoform 3 (UniProt Q9UMR5) was 0.068 (inactive); that for PDCD6IP (UniProt Q8WUM4) was 0.042 (inactive).
As for PCBD2 (UniProt Q9H0N5), the log2 fold change was 0.02 (inactive).
The same measure, in the same setting: with PHKB isoform 3 (UniProt Q93100) the figure was 0.071 (inactive); with PFN1 (UniProt P07737), -0.007 (inactive).
On the same count and under the same terms, with PIGO (UniProt Q8TEQ8) the figure was 0.016 (inactive); with PYCR2 (UniProt Q96C36), 0.002 (inactive); with POGK (UniProt Q9P215), -0.012 (inactive).

The values are drawn from the supplement of paper PMC10849652.
